Assay results taken from PubChem BioAssay AID624139 (Broad Institute, 2012).
The campaign covered roughly 17,000 compounds. About 220 (1.3%) were called active. The sample holds actives, similar compounds and a random draw of the others, so the mix is not that of the screen.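 How the source made its calls: active means spot fluorescence over background significantly raised, with a chance value under 7% in all four replicate spots of the compound; inactive means the rest.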

target: Nuclear factor NF-kappa-B p105 subunit (Homo sapiens) (UniProt P19838); assay: small molecules binding NF-kappa-B p105/p50 – biochemical, small molecule microarray, anti-His fluorescence, primary screen (AID 624139);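 further: probe protein is his-tagged human p50 processed subunit at 1 µg/ml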
Sequence (P19838 1-433 limits assumed): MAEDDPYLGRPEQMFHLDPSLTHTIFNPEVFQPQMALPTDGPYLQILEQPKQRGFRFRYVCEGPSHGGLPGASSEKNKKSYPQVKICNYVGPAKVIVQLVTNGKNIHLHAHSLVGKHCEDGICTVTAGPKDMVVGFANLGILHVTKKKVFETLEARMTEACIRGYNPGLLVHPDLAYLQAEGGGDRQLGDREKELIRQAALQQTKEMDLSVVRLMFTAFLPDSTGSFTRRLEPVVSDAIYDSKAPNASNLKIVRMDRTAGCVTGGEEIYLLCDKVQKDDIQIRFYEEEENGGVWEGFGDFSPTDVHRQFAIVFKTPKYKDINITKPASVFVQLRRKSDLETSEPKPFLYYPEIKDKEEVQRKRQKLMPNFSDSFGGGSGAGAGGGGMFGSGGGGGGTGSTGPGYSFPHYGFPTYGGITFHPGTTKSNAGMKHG

Compound | outcome
CN(C)Cc1c(O)ccc2occ(C(O)c3ccccc3)c12 (stereo not drawn) | inactive
COc1ccc(S(=O)(=O)N(C)C[C@@H]2Oc3ccc(NC(=O)Cc4cn(C)c5ccccc45)cc3C(=O)N([C@H](C)CO)C[C@H]2C)cc1 | inactive
C[C@@H]1CCCCO[C@@H](CN(C)C)[C@@H](C)CN([C@H](C)CO)C(=O)c2cc(N(C)C)ccc2O1 | inactive
O=C(c1ccc(F)cc1)C1CCN(CCCCc2ccccc2)CC1 | inactive
C[C@H]1CN([C@@H](C)CO)C(=O)Cc2cc(NS(C)(=O)=O)ccc2O[C@@H]1CN(C)S(=O)(=O)c1cccs1 | inactive
C[C@@H]1CN([C@H](C)CO)C(=O)Cc2cc(NC(=O)C3CC3)ccc2O[C@H]1CN(C)Cc1ccc2c(c1)OCO2 | inactive
Cc1noc(C)c1S(=O)(=O)N(C)C[C@@H]1OCCCC[C@H](C)Oc2ccc(NC(=O)NC(C)C)cc2C(=O)N([C@H](C)CO)C[C@@H]1C | inactive
O=C1c2ccccc2C(=O)N1CCCn1c2ccccc2c2nc3ccc([N+](=O)[O-])cc3cc21 | inactive
C[C@H](CO)N1C[C@H](C)[C@H](CN(C)S(=O)(=O)c2cn(C)cn2)Oc2c(NC(=O)C3CCOCC3)cccc2C1=O | inactive
COc1cccc(/C=C(\C#N)C(=O)Nc2c(C)n(C)n(-c3ccccc3)c2=O)c1 | inactive
COc1ccc(C)cc1NC(=O)NCCc1ccc(OC)c(OC)c1 | inactive
C[C@@H]1CN([C@H](C)CO)C(=O)c2cccc(NC(=O)Nc3ccc(C(F)(F)F)cc3)c2O[C@H]1CN(C)S(=O)(=O)c1ccc(Cl)cc1 | inactive
C[C@@H]1CN([C@@H](C)CO)C(=O)c2cccc(NC(=O)c3nc4ccccc4s3)c2O[C@H]1CN(C)S(=O)(=O)c1cccs1 | inactive
C[C@@H]1CN([C@@H](C)CO)C(=O)Cc2cc(NC(=O)Cc3ccccc3)ccc2O[C@H]1CN(C)Cc1ccc(C(=O)O)cc1 | inactive
C[C@H]1CN([C@@H](C)CO)C(=O)Cc2cc(NC(=O)Nc3ccc(F)cc3)ccc2O[C@@H]1CN(C)C(=O)NC1CCCCC1 | inactive
C[C@@H]1CN([C@H](C)CO)C(=O)c2cccc(NS(=O)(=O)c3cn(C)cn3)c2O[C@H]1CN(C)S(=O)(=O)c1ccc(Cl)cc1 | inactive
O=C1O[C@@H](c2ccccc2)[C@@H](c2ccccc2)N2[C@@H](c3ccccc3OCCO)[C@]3(C(=O)Nc4ccccc43)[C@@H](C(=O)N3CCCCCCC3)[C@H]12 | inactive
C[C@@H]1CCCCO[C@H](CN(C)C(=O)CCCN(C)C)[C@H](C)CN([C@@H](C)CO)C(=O)c2cc(NS(=O)(=O)c3ccccc3)ccc2O1 | inactive
